# Assay results taken from PubChem BioAssay AID2284359 (EPA ToxCast).
# Inconclusive results are not listed. Calls of active or inactive are those of the source. How the source made its calls: active means hit-call score of the fitted dose curve at least 0.9, where 1 is the maximum; inconclusive means response in the unintended direction; inactive means score below 0.9.
# Assay: ATG_M_06_EcoTox2: Attagene TRANS-FACTORIAL EcoTox-2 HepG2 Assay for M06 Transcription Factor (Internal Marker)
# Method: ATG_EcoTox2 is a cell-based, multiplexed assay created by modifying the existing Attagene TRANS-FACTORIAL system to include a panel of nuclear receptors from some or all the following species: human (Homo sapiens), african clawed frog (Xenopus laevis), rainbow trout (Oncorhynchus mykiss), japanese medaka (Oryzias latipes), and zebrafish (Danio rerio). The ECOTOX2-FACTORIAL format uses HepG2, a human liver cell line, with measurements taken at 24 hours after chemical dosing in a 24-well plate. ATG_M_06_EcoTox2 is one of 29 assay components calculated in the ATG_EcoTox2 assay. It is designed to make measurements of mRNA induction, a form of inducible reporter, as detected with fluorescence intensity signals by Reverse transcription polymerase chain reaction (RT-PCR) and Capillary electrophoresis technology.The assay endpoint ATG_M_06_EcoTox2 was analyzed in the positive analysis fitting direction relative to DMSO as the negative control and baseline of activity. Using a type of inducible reporter, measures of mRNA for gain-of-signal activity can be used to understand the background control at the transcription factor-level as they relate to the gene. Furthermore, this assay endpoint can be referred to as a secondary readout, because this assay has produced multiple assay endpoints where this one serves a background control function. To generalize the intended target to other relatable targets, this assay endpoint is annotated to the background measurement intended target family, where the subfamily is internal marker.
# Human liver HepG2 cells are transiently transfected with multiple reporter transcription units (MRTUs) in 6-well plates using FuGene 6 reagent (Roche; 3 ml FuGene/1 mg DNA). The MRTU constructs are regulated by a cis-regulating element (promoter). Each RTU expresses a GAL4-UAS that regulates the transcription of a nearby target reporter gene sequence. A major difference between the CIS and TRANS system is that in CIS activities of endogenous TFs are measured, whereas the TRANS assay evaluates changes in activities of exogenous, chimeric NR-Gal4 proteins. […] At the end of 24 hour incubation, total RNA was isolated using TriZol reagent (Invitrogen). The isolated RNA is then reverse-transcribed using oligo(dT) primer and Mo-MLV reverse transcriptase (Invitrogen) with DNAse I (Ambion) treatment for 30 min. The one-tenth of the produced cDNA was amplified by PCR using Taq DNA polymerase (Invitrogen) and two reporter sequence-specific primers. The PCR products were fluorescently labeled by primer extension with 6-arboxyfluorescein (6-FAM) 5'-labeled reporter sequence-specific primer (2 min at 95 C, 20 s at 68 C and 10 min at 72 C) and these products were digested with 5U of HpaI (New England Biolabs) for 2h at 37 C. The fragments were purified using Qiaquick PCR columns (Qiagen), analyzed on an ABI 3130xL genetic analyzer (Applied Biosystems) with peak positions identified by using a set of X-rhodamine (ROX)-labeled MapMarker1000 molecular weight standards (BioVentures). The raw capillary electrophoresis data was processed using Attagraph software (Attagene).
row,SMILES,outcome
1,CC(C)OC(=O)C(C)(C)Oc1ccc(C(=O)c2ccc(Cl)cc2)cc1,inactive
2,Cc1cccc(Nc2cc(Cl)nc(SCC(=O)O)n2)c1C,inactive
3,Cc1nc(-c2ccc(C(F)(F)F)cc2)sc1C(=O)NCc1ccc(OC(C)(C)C(=O)O)cc1,inactive
4,CC(C)(Oc1ccc(Cl)cc1)C(=O)O,inactive
5,CC(c1cc2ccccc2s1)N(O)C(N)=O (stereo unspecified),inactive
6,C[C@]12C=CC(=O)C=C1CC[C@@H]1[C@@H]2C(=O)C[C@@]2(C)[C@H]1CC[C@]2(O)C(=O)CO,inactive
7,CC(C)(Oc1ccc(CCNC(=O)c2ccc(Cl)cc2)cc1)C(=O)O,inactive
8,C=C(c1ccc(C(=O)O)cc1)c1cc2c(cc1C)C(C)(C)CCC2(C)C,inactive
9,Cc1c(C)c2c(c(C)c1O)CCC(C)(COc1ccc(CC3SC(=O)NC3=O)cc1)O2 (stereo unspecified),inactive
10,CN(CCOc1ccc(CC2SC(=O)NC2=O)cc1)c1ccccn1 (stereo unspecified),inactive
11,CC(C)(Oc1ccc(C2CC2(Cl)Cl)cc1)C(=O)O (stereo unspecified),inactive
